{
  "source": "PubChem BioAssay AID620",
  "about": "(Sanford-Burnham Center for Chemical Genomics, 2007)",
  "note": "Among all 87,000 compounds or so, about 360 (0.41%) were called active. This excerpt belongs to a sample that is enriched for actives. Values without a mark were called inactive. Rule as the data show it: active = cytotoxicity above about 50%; inactive = the rest.",
  "data": [
    {"experiment": "cytotoxicity in HT1080 fibrosarcoma cells, cell-based, fluorescence readout (AID 620);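 also: cells exposed to compound overnight then 4 h with Alamar Blue; 0% = vehicle DMSO and 100% = killing control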", "settings": "HT1080 viability, at 10 µM, stronger effect = higher value", "values": [
      {"smiles": "O=C(CCn1c(=S)[nH]c2ccccc2c1=O)N1CCOCC1", "cytotoxicity": "-2.8%"},
      {"smiles": "CCOc1ccc(Nc2cc(C)nc(N3CCOCC3)n2)cc1", "cytotoxicity": "-0.6%"},
      {"smiles": "O=C1c2ccccc2OC2(C=Cc3ccccc3O2)N1Cc1ccccc1", "note": "(configuration not stated)", "cytotoxicity": "15.6%"},
      {"smiles": "O=C(CSc1nc2ccccc2o1)c1ccccc1", "cytotoxicity": "-3.2%"},
      {"smiles": "Cc1cc(=O)oc2cc(OCC3CC(c4ccc(Cl)cc4)=NO3)ccc12", "note": "(configuration not stated)", "cytotoxicity": "-6.9%"},
      {"smiles": "O=C(Nc1ccc(-c2nc3ccc(NC(=O)c4cccs4)cc3[nH]2)cc1)c1cccs1", "cytotoxicity": "16.4%"},
      {"smiles": "O=C(CNc1cccc2ccccc12)N/N=C/C(Br)=C/c1ccccc1", "cytotoxicity": "1.9%"},
      {"smiles": "Cc1ccc(S(=O)(=O)N2CCN(C(=O)c3ccc(OCc4c(C)noc4C)cc3)CC2)cc1", "cytotoxicity": "-2.3%"},
      {"smiles": "Cc1ccc2nc(NCc3ccccc3)[nH]c2c1", "cytotoxicity": "63.1% (active)"},
      {"smiles": "COc1ccc(NC(=O)c2cc(=O)c3ccccc3o2)cn1", "cytotoxicity": "7%"},
      {"smiles": "CSc1cc(-c2ccccc2)n(Cc2ccccc2Cl)c(=O)c1C#N", "cytotoxicity": "57.5% (active)"},
      {"smiles": "COc1cccc(OCC(=O)Nc2c(C(=O)Nc3ccc(OC)cc3OC)oc3ccccc23)c1", "cytotoxicity": "2.3%"},
      {"smiles": "CC1=C(C(=O)OCc2ccccc2)C(c2ccccc2OC(=O)c2ccc(I)cc2)NC(=O)N1CCCC(=O)O", "note": "(configuration not stated)", "cytotoxicity": "-5.3%"},
      {"smiles": "CSc1cc(-c2ccc(Cl)cc2)n(Cc2ccccc2)c(=O)c1C#N", "cytotoxicity": "-8.7%"},
      {"smiles": "CCCOc1ccccc1C1CC(=O)Nc2cc3c(cc21)OCCO3", "note": "(configuration not stated)", "cytotoxicity": "58.6% (active)"},
      {"smiles": "COc1cc(CNc2ccc(C)c(C)c2)cc(OC)c1OC", "cytotoxicity": "54.5% (active)"},
      {"smiles": "COc1ccc(CCn2c(-n3nc(C)cc3C)nc3c2c(=O)[nH]c(=O)n3C)cc1", "cytotoxicity": "55.6% (active)"},
      {"smiles": "COc1ccc2nc3oc(C(=O)N4CCN(c5ccccc5F)CC4)cc3cc2c1", "cytotoxicity": "-0.7%"},
      {"smiles": "COC(=O)c1sc(N)c(C(=O)OC)c1COC(=O)c1c(C)noc1C", "cytotoxicity": "50.8% (active)"},
      {"smiles": "CCN(CC)c1ccc(-c2nn3c(-c4ccccc4OC)nnc3s2)cc1", "cytotoxicity": "50.1% (active)"},
      {"smiles": "COc1ccc(CCNC(=O)CSc2nnnn2-c2ccccc2OC)cc1OC", "cytotoxicity": "1%"},
      {"smiles": "Cc1cc(C)n(-c2c(F)c(F)c(CO)c(F)c2F)n1", "cytotoxicity": "-14.3%"},
      {"smiles": "CCC(Oc1ccccc1)C(=O)Nc1nnc(C)s1", "note": "(configuration not stated)", "cytotoxicity": "-5.1%"},
      {"smiles": "C#CC(C)(CC)NC(=O)Cn1nnc(-c2ccc(S(C)(=O)=O)cc2)n1", "note": "(configuration not stated)", "cytotoxicity": "-5.1%"},
      {"smiles": "CCn1ncc(Br)c1C(=O)NC(C)c1ccccc1", "note": "(configuration not stated)", "cytotoxicity": "9%"},
      {"smiles": "COc1ccc(-n2c(Cc3cccn3C)nnc2SCC(=O)N2CCCc3ccccc32)cc1", "cytotoxicity": "0.6%"},
      {"smiles": "CCc1nnc(NC(=O)CSc2nccn2-c2cccc(C)c2C)s1", "cytotoxicity": "-9.5%"},
      {"smiles": "CC(C)(C)c1nc(CN2CCOCC2)ccc1O", "cytotoxicity": "-2.2%"},
      {"smiles": "Cc1nnc(N2C(=O)C(O)=C(C(=O)c3ccco3)C2c2ccc(C(C)C)cc2)s1", "note": "(configuration not stated)", "cytotoxicity": "-3.4%"},
      {"smiles": "Cc1cc(C)c(NC(=O)c2ccc(S(=O)(=O)N3CCOCC3)cc2)c(C)c1", "cytotoxicity": "-5.9%"},
      {"smiles": "N=c1c(C(=O)NC2CCCC2)cc2c(=O)n3ccccc3nc2n1C1CCCC1", "cytotoxicity": "7.6%"},
      {"smiles": "COc1cc(CC(=O)NCc2ccc3c(c2)OCO3)cc(OC)c1OC", "cytotoxicity": "3.1%"},
      {"smiles": "O=S(=O)(N1CCOCC1)n1nnc2ccccc21", "cytotoxicity": "-4.1%"},
      {"smiles": "CNC(=O)[C@@]1(Cc2ccccc2)C=C[C@@H](C)N1C(=O)OC", "cytotoxicity": "-24.6%"},
      {"smiles": "COc1ccc(-n2nnnc2-c2ccccc2)cc1", "cytotoxicity": "58.8% (active)"},
      {"smiles": "Cc1occc1C(=O)Nc1ccc2c(c1)CCC2", "cytotoxicity": "12.8%"},
      {"smiles": "CC(=O)N1CCCc2cc(S(=O)(=O)N(CC(C)C)CC(C)C)ccc21", "cytotoxicity": "-25.7%"},
      {"smiles": "C=CCN1C(=O)S/C(=C/c2ccsc2)C1=O", "cytotoxicity": "2.6%"},
      {"smiles": "CCOC(=O)c1[nH]c(C)c(C(=O)Nc2cc(Cl)ccc2C)c1C", "cytotoxicity": "52% (active)"},
      {"smiles": "CCC1=Nc2cc(C(=O)NCCCOC(C)C)ccc2Sc2ccccc21", "cytotoxicity": "39.6%"},
      {"smiles": "Cc1cc(C)c2nc(SCC(=O)N3CCCCC3)c(C#N)cc2c1", "cytotoxicity": "-0.9%"},
      {"smiles": "O=C(CCn1c(=O)sc2ccccc21)NCc1ccccc1", "cytotoxicity": "0%"},
      {"smiles": "COc1ccc(S(=O)(=O)Cc2ccc(C(=O)NCc3ccc(F)cc3)o2)cc1", "cytotoxicity": "-10.5%"},
      {"smiles": "COc1ccc(Nc2cc(C)nc(N3CCOCC3)n2)cc1", "cytotoxicity": "21.5%"},
      {"smiles": "COc1ccc([C@@H]2Sc3ccccc3N(CCN(C)C)C(=O)[C@@H]2OC(C)=O)cc1", "cytotoxicity": "31.1%"},
      {"smiles": "Cn1cc(/C=N/n2cnc3sc4c(c3c2=O)CCCC4)c2ccccc21", "cytotoxicity": "-0.6%"},
      {"smiles": "c1ccc(-c2cc(-c3nc(-c4ccccn4)no3)c3ccccc3n2)cc1", "cytotoxicity": "-10.1%"},
      {"smiles": "O=C(c1cccc(F)c1)N1CCN(Cc2c[nH]c3ccccc23)CC1", "cytotoxicity": "2.4%"},
      {"smiles": "CN1CCN(Cc2cc(COCc3ccccc3)c3cccnc3c2O)CC1", "cytotoxicity": "43.1%"},
      {"smiles": "CCSc1nnc(NC(=O)c2cccc(OCc3c(C)noc3C)c2)s1", "cytotoxicity": "-11.1%"},
      {"smiles": "Cc1ccccc1S(=O)(=O)Cc1ccc(C(=O)N2CC(C)CC(C)C2)o1", "note": "(configuration not stated)", "cytotoxicity": "-14.1%"},
      {"smiles": "CCCCS(=O)(=O)/C=C/[C@H]1[C@H](S(=O)(=O)CCCC)[C@H]2C=C[C@@H]1C2", "cytotoxicity": "0.3%"},
      {"smiles": "O=C1CCc2cc(S(=O)(=O)N3CCCC3C(=O)N3CCN(c4ccccc4)CC3)ccc2N1", "note": "(configuration not stated)", "cytotoxicity": "-3.8%"},
      {"smiles": "CSc1ccc2c(c1)N(CCC1CCCCN1C)c1ccccc1S2", "note": "(configuration not stated)", "cytotoxicity": "82.9% (active)"},
      {"smiles": "COC(=O)C1CC(=O)N(CCc2c[nH]c3ccccc23)C1", "note": "(configuration not stated)", "cytotoxicity": "2.6%"},
      {"smiles": "COCCCNC(=O)CCCC(=O)NCCCOC", "cytotoxicity": "-2.4%"},
      {"smiles": "Cc1ccc(S(=O)(=O)O/N=C2\\CCCc3ccccc32)cc1", "cytotoxicity": "9.9%"},
      {"smiles": "CCOc1ccc(NC(=O)N2CCC(NC(=O)c3ccco3)CC2)cc1", "cytotoxicity": "4.5%"},
      {"smiles": "Cc1noc(C)c1CSc1nc2[nH]ncc2c(=O)n1-c1ccccc1", "cytotoxicity": "60.4% (active)"},
      {"smiles": "CCC(C)OC(=O)c1[nH]c2c(c1C)C(=O)CC(c1ccc(N(C)C)cc1)C2", "note": "(configuration not stated)", "cytotoxicity": "-1.9%"},
      {"smiles": "Cc1ccc(Nc2cc(C)nn2-c2nc(C)cc(C)n2)cc1", "cytotoxicity": "-13.7%"},
      {"smiles": "CCOc1ccc(N(CC(=O)Nc2ccc(C)cc2)S(=O)(=O)c2c(C)noc2C)cc1", "cytotoxicity": "3.5%"}
    ]}
  ]
}
